Data from PubChem BioAssay (NCATS).
Records with an inconclusive call do not appear. Where a call stands in place of a potency, no number is given. Calls of active or inactive are those of the source. Calls come from the whole dose curve.

Test: Cytotoxicity counterscreen for inhibitors of SARS-CoV-2 cell entry (AID 1645845); note: nearly all actives have a fitted effect of over 50% in size
Settings: cell viability (SARS-CoV-2 entry assay cells); series mostly up to 57.1 µM
Summary of the method: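 48 h compound treatment (after 1 h preincubation), HEK293-ACE2 cells, 37 C/5% CO2; ATP luminescence endpoint; normalized to cell wells and media blanks.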
Potency is the fitted concentration of half-maximal effect.

Compound	Potency
CCCC1(CCC)CCC2(CCN(CCCN(CC)CC)C2)CC1	7.08 µM (active)
Cc1noc(C)c1-c1ccc(-c2cc(C(N)=O)c(NC(N)=O)s2)c(O[C@H]2CCNC2)c1	inactive
COC(=O)N[C@@H](C)CNc1nccc(-c2cn(C(C)C)nc2-c2cc(Cl)cc(NS(C)(=O)=O)c2F)n1	inactive
C[C@H](NC(=O)c1c(N)nn2cccnc12)c1cc2cccc(C#Cc3cnn(C)c3)c2c(=O)n1-c1ccccc1	inactive
COC1=C2C[C@H](C)C[C@H](OC)[C@H](O)[C@@H](C)/C=C(/C)[C@H](OC(N)=O)[C@@H](OC)/C=C\C=C(\C)C(=O)NC(=CC1=O)C2=O	inactive
CN(C)Cc1cccc(N=C(c2ccccc2)c2c(O)[nH]c3cc(C(N)=O)ccc23)c1	inactive
Nc1n[n+]([O-])c2ccccc2[n+]1[O-]	inactive
CCN1C(=O)N2Cc3cc(OC)cc(OC)c3[C@@H](C)C=C2C12CCN(Cc1cc(C)cc(C)c1)CC2	inactive
O=C(O)CC(C(=O)O)n1c(O)c(C2=c3cc(Br)ccc3=NC2=O)sc1=S (stereo unspecified)	inactive
C/C=C/C[C@@H](C)C(=O)[C@H]1C(=O)N[C@@H](C(C)C)C(=O)N(C)CC(=O)N(C)[C@@H](CC(C)C)C(=O)N[C@@H](C(C)C)C(=O)N(C)[C@@H](CC(C)C)C(=O)N[C@@H](C)C(=O)N[C@H](C)C(=O)N(C)[C@@H](CC(C)C)C(=O)N(C)[C@@H](CC(C)C)C(=O)N(C)[C@@H](C(C)C)C(=O)N1C	inactive
CN1CCN(c2nc(C3=C(c4c[nH]c5ccccc45)C(=O)NC3=O)c3ccccc3n2)CC1	inactive
